Screens deposited in PubChem BioAssay by National Center for Advancing Translational Sciences (NCATS).
Sampled rows, rich in hits. Any-hit rate of the full collection: about 19%.
Pf growth 96h: P. falciparum growth inhibition at 96 hour, primary screen for plastid delayed-death inhibitors. AID 504834. P. falciparum luciferase reporter growth, 96 h. actives 6.9% (n = 320,000). Potency, µM (doses to about 28.7 µM), actives largely listed as inhibitors
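Readout is luminescence from an integrated firefly luciferase in P. falciparum. Red cells, 2% hematocrit and 0.05% parasitemia final, were cultured with compound through two parasite generations (96 hours) at 37 C, 5% CO2.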
Marburg entry inh: inhibitors of Marburg virus binding or cell entry | Marburg virus pseudotyped entry inhibition, cell reporter | Potency, µM (series often up to 37.8 µM), actives largely listed as inhibitors | actives 1.8% (n = 300,000) | AID 540276; calls by dose curve; tested in HEK293 cells
Shiga toxin inh: blocks Shiga toxin action in Vero cells | Vero cells, Shiga toxin protein synthesis inhibition reporter | inhibition, % at 38.7 µM | actives 9.2% (n = 290,000) | AID 2315; in the data active = inhibition mostly above about 28%, no sharp cut-off; inactive = mostly below about 43%
Pf growth 48h: inhibits P. falciparum growth in the first generation, 48 h | P. falciparum luciferase growth in erythrocytes, 48 h | Potency, µM (top dose mostly 28.7 µM), usual class: inhibitors | actives 5.9% (n = 310,000)
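Firefly luciferase activity from engineered P. falciparum reports growth; inhibitors lower the luminescent signal. Cultures contained 2% hematocrit erythrocytes at 0.1% final parasitemia.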
Lassa entry inh: Lassa virus entry inhibition; Lassa virus pseudotype entry inhibition, cell reporter; Potency, µM (series often up to 37.9 µM), hits mostly inhibitors; actives 1.2% (n = 300,000); AID 540256; calls by dose curve; tested in HEK293 cells; note: nearly all actives have a fitted effect of over 50% in size
CHX counter: affects cycloheximide protein synthesis inhibition readout, counter-screen; cell reporter, cycloheximide protein synthesis inhibition counterscreen; max response, %; actives 12% (n = 300,000); AID 2314; in the data active = max response mostly above about 13%, no sharp cut-off; inactive = mostly below about 14%; note: read at 38.3 µM for the half of the compounds with a filed dose
Each line names hits and unclear results; the compound was inactive in the other large screens; ! = a repeat was not active. Unless noted, calls come from the whole dose curve; as a rule, active = well fitted inhibition curve with a large enough effect; inconclusive = small, poorly fitted or top-dose-only effect, or another doubt; inactive = no such curve, though single readings can be large or run the other way.

O=C(CSCc1ccc(Cl)cc1)Nc1cccc(C(=O)O)c1	Marburg entry inh inconclusive, Shiga toxin inh 52, Lassa entry inh inconclusive, CHX counter 27
O=C(CSc1nnc(-c2cccs2)o1)N1CCOCC1	none
CCOc1ccc(C=NNc2ccc(S(=O)(=O)Nc3ccccc3C(=O)O)cc2[N+](=O)[O-])cc1OC	none (no result: Pf growth 96h, Shiga toxin inh, Pf growth 48h, CHX counter)
Cc1ccccc1Nc1oc(-c2ccccc2)nc1-c1cccc2ccccc12	none (no result: Pf growth 96h, Shiga toxin inh, Pf growth 48h, Lassa entry inh, CHX counter)
CC(=O)NCCCCCCNC(C)=O	none
O=C(Nc1ccc(N2CCOCC2)c(Cl)c1)c1ccccc1Cl	Pf growth 96h inconclusive, Marburg entry inh inconclusive, Shiga toxin inh 60, CHX counter 30
C#CCOCCOCCOCCNc1nc(N2CCN(C(=O)[C@H](Cc3ccc(O)cc3)n3cc([C@@H](N)C(C)CC)nn3)CC2)nc(N2CCN(C(=O)[C@H](Cc3cc4ccccc4[nH]3)n3cc([C@@H](N)CC(C)C)nn3)CC2)n1 (some centres not stated)	Pf growth 96h inconclusive, Pf growth 48h 2.9µM (no result: Marburg entry inh, Lassa entry inh)
COC(=O)Cc1ccc(NC(=S)Nc2ccccn2)cc1	Shiga toxin inh 74, CHX counter 31
C=CCNC(=O)/C(C#N)=C/c1c(N2CC(C)OC(C)C2)nc2ccccn2c1=O (configuration not stated)	Lassa entry inh inconclusive
CC1(C)Oc2ccc(C(=O)NC3CCCCC3)cc2N(CC#N)C1=O	Pf growth 96h inconclusive, Pf growth 48h inconclusive, Lassa entry inh inconclusive
Cc1cc2cc(CN(Cc3cccs3)C(=S)NCc3ccco3)c(=O)[nH]c2cc1C	Pf growth 96h inconclusive, Marburg entry inh 14µM
CSc1cccc(NC(=O)c2sc3nc4n(c(=O)c3c2C)CCC4)c1	Pf growth 96h inconclusive, Shiga toxin inh 50, Lassa entry inh inconclusive, CHX counter 17
CCCN(CCC)Cc1cc2ccccc2c2c1COC2	Pf growth 96h inconclusive, Marburg entry inh inconclusive, Lassa entry inh inconclusive (no result: Pf growth 48h)
CCN(CC)C(=O)C1CCCN(c2ccc([N+](=O)[O-])cc2/C=N/NC(=O)c2cccc([N+](=O)[O-])c2)C1 (configuration not stated)	Pf growth 96h 10µM, Pf growth 48h inconclusive (no result: Marburg entry inh, Lassa entry inh)
COc1ccc(-c2cnc(SCC(=O)Nc3nc(C(C)(C)C)cs3)n2Cc2ccco2)cc1	Pf growth 96h inconclusive, Marburg entry inh inconclusive, Pf growth 48h 13µM, Lassa entry inh 13µM
O=C(COC(=O)c1cncc(Br)c1)Nc1ccc(F)c(F)c1F	none (no result: Shiga toxin inh, CHX counter)
COCCN1C(=O)/C(=C/c2cc3c(cc2Br)OCO3)NC1=S	none
Cn1c(Cn2c(=O)sc3ccccc32)nnc1SCC(=O)N1CCCc2ccccc21	Pf growth 96h inconclusive, Pf growth 48h inconclusive (no result: Marburg entry inh, Lassa entry inh)
OCCC1CN(Cc2ccc3cc(Cl)ccc3n2)CCN1Cc1ccsc1 (configuration not stated)	Pf growth 96h 5.22µM, Marburg entry inh inconclusive, Pf growth 48h inconclusive, Lassa entry inh inconclusive
O=C(Nc1nccs1)c1c(O)c2c([nH]c1=O)CCCC2	Marburg entry inh inconclusive, CHX counter 13
CCCC(=O)NC(c1ccc(Cl)cc1)c1ccc2cccnc2c1O (configuration not stated)	Marburg entry inh 3.5µM, Pf growth 48h inconclusive, Lassa entry inh 4µM
Nc1c(C(=O)NCCN2CCOCC2)c2nc3ccccc3nc2n1-c1ccc2c(c1)OCO2	Pf growth 96h 2.9µM, Pf growth 48h inconclusive
COc1ccc(Nc2nc(N)c3ccccc3n2)c(OC)c1	Marburg entry inh inconclusive, Shiga toxin inh 45, Pf growth 48h inconclusive, CHX counter 34
C[n+]1c(-c2ccccc2)cc2c(=Cc3ccc([N+](=O)[O-])cc3)c3ccccc3n21	Marburg entry inh inconclusive, Lassa entry inh 10µM (no result: Pf growth 96h, Shiga toxin inh, Pf growth 48h, CHX counter)
O=c1[nH]c2c(c3c1CCCC3)CCCC2	none
CCCCN(CC)CCNC(=O)Cn1cnc2sc(C)c(S(=O)(=O)N3CCC(C)CC3)c2c1=O	none
CS(=O)(=O)N1N=C(c2ccc(Br)cc2)CC1c1cccs1 (configuration not stated)	Shiga toxin inh 48.2, CHX counter 32.4 (no result: Pf growth 48h)
O=C(c1cc2cc(F)ccc2[nH]1)N1CCc2ccccc21	Pf growth 96h inconclusive, Shiga toxin inh 74, Pf growth 48h inconclusive, CHX counter 34 (no result: Marburg entry inh, Lassa entry inh)
O=C(NCCCN1CCOCC1)c1ccco1	none
COc1ccccc1NC(=S)N(Cc1ccco1)Cc1cc2cc(C)ccc2[nH]c1=O	Pf growth 96h inconclusive, Marburg entry inh 4µM, Pf growth 48h 12µM
O=C(Nc1nc(COc2ccccc2)cs1)c1ccccc1F	Marburg entry inh inconclusive, Shiga toxin inh 14.5
CCN(CC)CCn1c(=N)n(CC(=O)c2ccc(C)cc2)c2ccccc21	Pf growth 48h 4.7µM, CHX counter 27 (no result: Marburg entry inh, Shiga toxin inh, Lassa entry inh)
N#Cc1ccc(-c2nc3ccccc3nc2-c2ccccc2)cc1C#N	none
COc1ccc2c(c1)CCc1c(C(=O)Nc3ccc(C#N)cc3)noc1-2	none (no result: Pf growth 96h, Shiga toxin inh, Pf growth 48h, CHX counter)
COc1ccccc1N(CC(=O)NCC1CCCO1)C(=O)CCC(=O)Nc1nccs1 (configuration not stated)	Pf growth 96h inconclusive
COc1ccc(N(C)S(=O)(=O)c2cccc(C(=O)OC(C)C(=O)NC3CCCCC3C)c2)cc1 (configuration not stated)	Marburg entry inh inconclusive, Pf growth 48h 12µM, Lassa entry inh inconclusive (no result: Shiga toxin inh, CHX counter)
Cc1ccc(NC(=O)c2noc3c2CCCCC3)cc1	Marburg entry inh inconclusive, Shiga toxin inh 83, Lassa entry inh 15µM, CHX counter 67
CCn1c(SCC(=O)c2ccccc2)nnc1-c1cccnc1	CHX counter 44
CCN1C(=O)[C@H]2[C@@H](c3ccc(C)cc3)N3C(=O)N(c4ccccc4)C(=O)[C@@]3(C)[C@H]2C1=O	none (no result: Marburg entry inh, Lassa entry inh)
CC1CCN(C2=C(NS(=O)(=O)c3ccccc3)C(=O)c3ccccc3C2=O)CC1	Pf growth 96h inconclusive, Marburg entry inh inconclusive, Pf growth 48h inconclusive, CHX counter 20
CCCN1C(=O)c2cc(C(=O)O)ccc2C1O (configuration not stated)	none (no result: Marburg entry inh, Lassa entry inh)
O=C(CSc1cccc2cccnc12)N/N=C/c1ccc(F)cc1	Marburg entry inh inconclusive
CC(=O)OCc1nc2sc3c(c2c(=O)[nH]1)CCCC3	none
COc1ccc(OCC(=O)N(C)Cc2ccccc2)cc1	Lassa entry inh inconclusive
COC(=O)c1ccc(OCCOCCOc2cccc3ccc(C)nc23)cc1	Pf growth 96h inconclusive, Marburg entry inh inconclusive, Pf growth 48h inconclusive
CCC(=O)Nc1cc(NC(=O)CSc2ncc(-c3ccc(F)cc3)n2Cc2ccco2)ccc1C	Shiga toxin inh 76, Lassa entry inh inconclusive, CHX counter 27
Cc1ccccc1NC(=O)c1ccc2snnc2c1	none (no result: Marburg entry inh, Lassa entry inh)
CC(C)N(Cc1ccccc1)C(=O)COC(=O)/C=C/c1cnc2ccccc2n1	CHX counter 21
Cc1ccccc1C(=O)Nc1nnc(S(=O)(=O)N2CCCCCC2)s1	none (no result: Marburg entry inh)
CN(C)S(=O)(=O)c1ccc(C(=O)NCCSc2ccc(Br)cc2)cc1	Lassa entry inh inconclusive
Cc1ccsc1C1C(C#N)=C(N)N(N(C)C)C2=C1C(=O)CCC2 (configuration not stated)	Pf growth 48h inconclusive
CC(C)(C)c1cc(NCc2ccccn2)n2ncc(-c3ccc(Cl)cc3)c2n1	Pf growth 96h inconclusive, Pf growth 48h 3.3µM (no result: Marburg entry inh, Lassa entry inh)
COc1ccc(CNC(=O)CSc2nc(-c3ccccc3)cc(-c3cccs3)c2C#N)cc1	Pf growth 96h 6.6µM, Marburg entry inh inconclusive (no result: Pf growth 48h)
